Results filed as inconclusive are left out. Active and inactive are the calls of the source. The call rests on the fitted dose curve; in most records, active means well fitted curve in the direction sought with a large enough effect; inconclusive means small, poorly fitted or top-dose-only effect, or another doubt; inactive means no such curve, though single readings can be large; an effect the other way counts as inactive or inconclusive.
Columns and labels:
[1] = qHTS of pediatric cancer cell lines to identify multiple opportunities for drug repurposing: Primary screen for Rh18 cells (AID 1347102); further: nearly all actives have a fitted effect of over 65% in size; further: potency means the concentration at half of the fitted maximal effect; on activity change, negative = cytotoxic: on the % scale 0 is the no-effect control and ±100 the full control effect
Procedure, shortened: (§1)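 Viability after 48 h compound treatment at 37C, 500-1,000 cells/well, read as ATP luminescence with CellTiter-Glo. Primary screens used 11-point (MIPE, 0.78 nM-46 µM) or 8-point (NPC, 0.59 nM-46 µM) final concentrations; follow-up screens used 11-point dilutions.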

[2] = qHTS of pediatric cancer cell lines to identify multiple opportunities for drug repurposing: Primary screen for OHS-50 cells (AID 1347103); further: nearly all actives have a fitted effect of over 40% in size; further: potency means the concentration at half of the fitted maximal effect;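 on activity change, negative = cytotoxic: plate controls were DMSO neutral control for no effect and bortezomib positive control for full effect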
Procedure, shortened: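 Cells (500-1,000/well) rested 5 h, then received compounds for 48 h; metabolically active cells were measured by CellTiter-Glo luminescence. Final concentrations spanned up to 46 µM (MIPE, 11-point) or 0.59 nM-46 µM (NPC, 8-point) in primary screens, 11-point in follow-ups.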

[3] = qHTS of pediatric cancer cell lines to identify multiple opportunities for drug repurposing: Primary screen for MG 63 (6-TG R) cells (AID 1347105); further: nearly all actives have a fitted effect of over 50% in size; further: potency means the concentration at half of the fitted maximal effect; on activity change, negative = cytotoxic: on the % scale 0 is the no-effect control and ±100 the full control effect
Procedure, shortened: (§2)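 Luminescence from CellTiter-Glo served as readout of metabolically active cells after 48 h compound exposure. Titrations: MIPE 11-point, from 0.78 nM; NPC 8-point, from 0.59 nM (final). Concentration-response curves came straight from the primary screen.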

[4] = qHTS of pediatric cancer cell lines to identify multiple opportunities for drug repurposing: Primary screen for control Hh wild type fibroblast cells (AID 1347106); further: nearly all actives have a fitted effect of over 55% in size; further: potency means the concentration at half of the fitted maximal effect;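 on activity change, negative = cytotoxic: on the % scale 0 is the no-effect control and ±100 the full control effect; a drop in luminescence marks cytotoxicity and a rise apparent proliferation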
Procedure, shortened: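 Cells (500-1,000/well) in growth media were settled 5 h at 37 degrees C, then given compounds for 48 h. Viability was read as CellTiter-Glo luminescence. Primary runs used MIPE at 11 points (0.78 nM-46 µM) and NPC at 8 points (0.59 nM-46 µM); follow-ups used 11 points.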

[5] = qHTS of pediatric cancer cell lines to identify multiple opportunities for drug repurposing: Primary screen for Rh30 cells (AID 1347107); further: nearly all actives have a fitted effect of over 75% in size; further: potency means the concentration at half of the fitted maximal effect; on activity change, negative = cytotoxic: on the % scale 0 is the no-effect control and ±100 the full control effect
Procedure, shortened: as §1

[6] = qHTS of pediatric cancer cell lines to identify multiple opportunities for drug repurposing: Primary screen for Rh41 cells (AID 1347108); further: nearly all actives have a fitted effect of over 70% in size; further: potency means the concentration at half of the fitted maximal effect;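 on activity change, negative = cytotoxic: luminescence drop marks cytotoxic hits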
Procedure, shortened: as §2

[7] = qHTS of pediatric cancer cell lines to identify multiple opportunities for drug repurposing: Confirmatory screen for NB1643 cells (AID 1347109); further: nearly all actives have a fitted effect of over 45% in size; further: potency means the concentration at half of the fitted maximal effect;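 on activity change, negative = cytotoxic: plate controls were DMSO for no effect and bortezomib for full effect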
Procedure, shortened: as §1

[8] = qHTS of pediatric cancer cell lines to identify multiple opportunities for drug repurposing: Confirmatory screen for A673 cells (AID 1347110); further: potency means the concentration at half of the fitted maximal effect; nearly all actives have a fitted effect of over 65% in size
Procedure, shortened: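 Concentration-response curves came straight from titrations: 11 points (0.78 nM to 46 µM) for MIPE and several concentrations (0.59 nM to 46 µM) for NPC in primary, 11 points in follow-up. Readout: ATP luminescence at 48 h.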

[9] = qHTS of pediatric cancer cell lines to identify multiple opportunities for drug repurposing: Confirmatory screen for SK-N-MC cells (AID 1347111);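 further: potency means the concentration at half of the fitted maximal effect; cells exposed to compound for 48 h before the readout; nearly all actives have a fitted effect of over 70% in size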
Procedure, shortened: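 SK-N-MC cells at 500-1,000 cells/well in growth media were pre-incubated 5 h, then exposed to compounds at 11-point dilutions for 48 h at 37 degrees C, 5% CO2. Viability was read as CellTiter-Glo luminescence.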

[10] = qHTS of pediatric cancer cell lines to identify multiple opportunities for drug repurposing: Confirmatory screen for BT-12 cells (AID 1347112); further: nearly all actives have a fitted effect of over 55% in size; further: potency means the concentration at half of the fitted maximal effect; on activity change, negative = cytotoxic: on the % scale 0 is the no-effect control and ±100 the full control effect
Procedure, shortened: as §1

[11] = qHTS of pediatric cancer cell lines to identify multiple opportunities for drug repurposing: Confirmatory screen for LAN-5 cells (AID 1347113); further: nearly all actives have a fitted effect of over 65% in size; further: potency means the concentration at half of the fitted maximal effect
Procedure, shortened: as §1

[12] = qHTS of pediatric cancer cell lines to identify multiple opportunities for drug repurposing: Confirmatory screen for DAOY cells (AID 1347114); further: nearly all actives have a fitted effect of over 65% in size; further: potency means the concentration at half of the fitted maximal effect
Procedure, shortened: (§3)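 Viability measured as metabolically active cells via CellTiter-Glo luminescence following 48 hours of compound exposure, 11-point dilutions in confirmatory testing. 500-1,000 cells/well plated 5 hours before dosing; controls were DMSO and 2.3 µM bortezomib.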

[13] = qHTS of pediatric cancer cell lines to identify multiple opportunities for drug repurposing: Confirmatory screen for NB-EBc1 cells (AID 1347115); further: nearly all actives have a fitted effect of over 45% in size; further: potency means the concentration at half of the fitted maximal effect
Procedure, shortened: as §1

[14] = qHTS of pediatric cancer cell lines to identify multiple opportunities for drug repurposing: Confirmatory screen for BT-37 cells (AID 1347117); conditions: BT-37 pediatric cancer cells, viability; activity change, negative = cytotoxic: at 45.9 µM (top of the series); further: nearly all actives have a fitted effect of over 55% in size; further: potency means the concentration at half of the fitted maximal effect;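 on activity change, negative = cytotoxic: plate controls were DMSO for no effect and bortezomib for full effect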
Procedure, shortened: as §1

[15] = qHTS of pediatric cancer cell lines to identify multiple opportunities for drug repurposing: Confirmatory screen for TC32 cells (AID 1347118)
Procedure, shortened: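 TC32 cells, 500-1,000/well in growth medium, compound-treated 48 h at 37 °C; viability from CellTiter-Glo luminescence. Primary screen: MIPE 11-point (0.78 nM–46 µM final), NPC 8-point (0.59 nM–46 µM final); confirmatory at 11-point dilutions.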

[16] = qHTS of pediatric cancer cell lines to identify multiple opportunities for drug repurposing: Confirmatory screen for U-2 OS cells (AID 1347122); further: nearly all actives have a fitted effect of over 65% in size; further: potency means the concentration at half of the fitted maximal effect
Procedure, shortened: as §1

[17] = qHTS of pediatric cancer cell lines to identify multiple opportunities for drug repurposing: Confirmatory screen for MG 63 (6-TG R) cells (AID 1347119); further: nearly all actives have a fitted effect of over 55% in size; further: potency means the concentration at half of the fitted maximal effect
Procedure, shortened: as §1

[18] = qHTS of pediatric cancer cell lines to identify multiple opportunities for drug repurposing: Confirmatory screen for control Hh wild type fibroblast cells (AID 1347121); further: nearly all actives have a fitted effect of over 70% in size; further: potency means the concentration at half of the fitted maximal effect
Procedure, shortened: as §1

[19] = qHTS of pediatric cancer cell lines to identify multiple opportunities for drug repurposing: Confirmatory screen for SJ-GBM2 cells (AID 1347116); further: nearly all actives have a fitted effect of over 60% in size; further: potency means the concentration at half of the fitted maximal effect;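 on activity change, negative = cytotoxic: plate controls were DMSO for no effect and bortezomib for full effect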
Procedure, shortened: as §3

[20] = qHTS of pediatric cancer cell lines to identify multiple opportunities for drug repurposing: Primary screen for RD cells (AID 1347104)
Procedure, shortened: as §2

COc1ccnc2[nH]cc(C(=O)C(=O)N3CCN(C(=O)c4ccccc4)C[C@@H]3C)c12
inactive: Potency [1] | Potency [2] | Potency [3] | Potency [4] | Potency [5] | Potency [6]

Nc1ccn(C2CO[C@H](CO)O2)c(=O)n1 (stereo partly drawn)
inactive: Potency [1] | Potency [2] | Potency [4] | Potency [6]

Cc1ccc([N+](=O)[O-])cc1S(=O)(=O)N(C)N=Cc1cnc2ccc(Br)cn12
active: Potency [1] 148 nM | Potency [2] 30.6 nM | Potency [3] 18700 nM | Potency [6] 66.2 nM | Potency [7] 165 nM | Potency [8] 293 nM | Potency [9] 1040 nM | Potency [10] 827 nM | Potency [11] 522 nM | Potency [12] 329 nM | Potency [13] 293 nM | Potency [14] 329 nM | Potency [15] 293 nM | Potency [16] 7370 nM
inactive: Potency [4]

COc1cc(OC)c(C=CS(=O)(=O)Cc2ccc(OC)c(NCC(=O)O)c2)c(OC)c1
inactive: Potency [1] | Potency [3] | Potency [5] | Potency [18]
active: Potency [2] 172 nM | Potency [8] 369 nM | Potency [9] 293 nM | Potency [11] 1170 nM | Potency [12] 165 nM | Potency [14] 657 nM | Potency [15] 208 nM | Potency [17] 208 nM

C[N+](C)([O-])CCNc1ccc(NCC[N+](C)(C)[O-])c2c1C(=O)c1c(O)ccc(O)c1C2=O
inactive: Potency [1] | Potency [2] | Potency [3] | Potency [4] | Potency [10] | Potency [13] | Potency [17] | Potency [18]
active: Potency [15] 4140 nM

CC[C@H]1OC(=O)[C@H](C)[C@@H](O[C@H]2C[C@@](C)(OC)[C@@H](O)[C@H](C)O2)[C@H](C)[C@@H](O[C@@H]2O[C@H](C)C[C@H](N(C)C)[C@@H]2O)[C@](C)(OC)C[C@@H](C)C(=O)[C@H](C)[C@@H](O)[C@]1(C)O
inactive: Potency [1] | Potency [2] | Potency [3] | Potency [4] | Potency [5] | Potency [6]

COc1ccc(C[C@@H](C)[C@@H](C)Cc2ccc(OC)c(OC)c2)cc1OC
inactive: Potency [1] | Potency [5] | Potency [11] | Potency [16]
active: Potency [2] 685 nM | Potency [9] 10400 nM | Potency [12] 11700 nM | Potency [15] 4140 nM | Potency [17] 9270 nM

Cn1cc(CNCC2CCN(c3ncc(C(=O)NO)cn3)CC2)c2ccccc21
active: Potency [1] 37.2 nM | Potency [2] 86.3 nM | Potency [3] 187 nM | Potency [4] 2640 nM | Potency [5] 1180 nM | Potency [6] 148 nM | Potency [7] 165 nM | Potency [8] 104 nM | Potency [10] 369 nM | Potency [12] 261 nM | Potency [19] 208 nM | Potency [17] 131 nM | Potency [18] 1310 nM

CC(C)(O)CC[C@@H](O)[C@](C)(O)[C@H]1CC[C@@]2(O)C3=CC(=O)[C@@H]4C[C@@H](O)[C@@H](O)C[C@]4(C)[C@@H]3CC[C@]12C
inactive: Potency [1] | Potency [2] | Potency [3] | Potency [4] | Potency [6]

c1cncc(CN2CCC(n3ncc4c(N5CCOCC5)nc(-c5ccc6[nH]ccc6c5)nc43)CC2)c1
active: Potency [1] 5900 nM | Potency [2] 2170 nM | Potency [3] 14800 nM | Potency [5] 14800 nM | Potency [6] 3320 nM

Nc1nc2c(c(=O)[nH]1)N(C=O)[C@H](CNc1ccc(C(=O)N[C@@H](CCC(=O)O)C(=O)O)cc1)CN2
inactive: Potency [1] | Potency [3] | Potency [4] | Potency [5] | Potency [6] | Potency [7] | Potency [10] | Potency [11] | Potency [12] | Potency [13] | Potency [19] | Potency [14] | Potency [17]
active: Potency [2] 27300 nM | Potency [9] 10400 nM | Potency [15] 10400 nM

NC[C@H]1O[C@H](O[C@H]2[C@@H](O)[C@@H](O[C@H]3O[C@H](CO)[C@@H](O)[C@H](N)[C@@H]3O)[C@H](N)C[C@@H]2N)[C@H](N)C[C@H]1O
inactive: Potency [1] | Potency [2] | Potency [3] | Potency [4] | Potency [5] | Potency [6]

CCN1CCN(C(=O)N[C@H](C(=O)N[C@@H]2C(=O)N3C(C(=O)O)=C(CSc4nnnn4C)CS[C@@H]23)c2ccc(O)cc2)C(=O)C1=O
inactive: activity change, negative = cytotoxic [1] 10.3% [at 9.22 µM] | activity change, negative = cytotoxic [2] 20.3% [at 11.5 µM] | activity change, negative = cytotoxic [3] 4.31% [at 9.22 µM] | activity change, negative = cytotoxic [4] -2.3% [at 9.22 µM] | activity change, negative = cytotoxic [6] 38.6% [at 9.22 µM]

C#C[C@]1(O)CC[C@@H]2[C@@H]3CCC4=CC(=O)CC[C@@H]4[C@H]3CC[C@@]21CC
inactive: Potency [1] | Potency [20] | Potency [3]

c1cc(N[C@@H]2CCNC2)nc(-c2cnc3ccc(-c4cn[nH]c4)cn23)c1
active: Potency [1] 20900 nM | Potency [2] 19300 nM | Potency [4] 23500 nM | Potency [6] 16600 nM
inactive: Potency [5]

NC(=O)c1ncn([C@@H]2O[C@H](CO)[C@@H](O)[C@@H]2O)c1N
inactive: Potency [1] | Potency [2] | Potency [3] | Potency [4] | Potency [5] | Potency [6]

CC(=O)C1=C(O)C=C2Oc3c(C(C)=O)c(O)c(C)c(O)c3C2(C)C1=O (stereo not drawn)
inactive: Potency [1] | Potency [3] | Potency [4] | Potency [5] | Potency [6]
active: Potency [2] 1720 nM

CCc1c(O)cc(O)c(C(=O)c2ccc(OCCN3CCOCC3)c(OC)c2)c1CC(=O)N(CCOC)CCOC
active: Potency [1] 1320 nM | Potency [6] 1180 nM

Reference: PubChem BioAssay (NCATS)
